Eight compounds from PubChem BioAssay (Tox21) can be followed below.

The nature of assay [1]: qHTS assay for small molecules that induce genotoxicity in human embryonic kidney cells expressing luciferase-tagged ATAD5 (AID 651632). Also: nearly all actives have a fitted effect of over 15% in size. In outline:
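HEK293T cells carrying a luciferase reporter tagged to ATAD5 were exposed to compound or DMSO vehicle for 16 hr at 37C, 5% CO2. Amplite was added, and after 30 min at room temperature luciferase activity was read as a marker of ATAD5 induction.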
A general note: In qHTS, concentration-response curves come from the screen itself.

The nature of assay [2]: qHTS assay for small molecule disruptors of the mitochondrial membrane potential (AID 720635). Also: potency is read from the fitted curve at half-maximal effect. The gist of the method:
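Mitochondrial membrane potential tracked with Mito-MPS dye, red aggregates (ex 540/em 590 nm) against green monomers (ex 490/em 535 nm). Compound treatment 1 hr at 37C, dye 30 min in HepG2.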

A short description of assay [3]: qHTS assay to test for compound auto fluorescence at 590 nm (red) in HepG2 cells (AID 720674). In outline:
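We screened compounds on adherent HepG2 cells, incubating them for an hour at 37 C in 5% CO2 before reading emission at 590 nm under 540 nm excitation; values reflect equivalence to Rose Bengal sodium fluorescence.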

A short description of assay [4]: qHTS assay to test for compound auto fluorescence at 535 nm (green) in HepG2 cells (AID 720675). Also: potency is read from the fitted curve at half-maximal effect.
Assay [5] is described as follows: qHTS assay to test for compound auto fluorescence at 590 nm (red) in HEK293 cells (AID 720679). In outline: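 Red channel, Ex/Em 540/590nm; signal expressed as equivalency to Rose Bengal sodium. HEK293, 2,000 cells/well, 10% dialyzed FBS; 23 nL compound pinned after 4-5 hr attachment; overnight 37C/5% CO2 before reading.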
The nature of assay [6]: qHTS assay to test for compound auto fluorescence at 590 nm (red) in HEK293 cell free culture (AID 720683). In outline:
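Red-channel autofluorescence of compounds in culture medium (DMEM, 10% FBS), no cells, measured at 540/590 nm. Rose Bengal sodium is the reference fluorophore for equivalence.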

Assay [7] in a line: qHTS assay to test for compound auto fluorescence at 590 nm (red) in HepG2 cell free culture (AID 720684). In outline:
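Steps: dispense MEM/10% FBS medium, no cells; pin compound or DMSO vehicle; read red channel, Ex/Em 540/590 nm. Output given as Rose Bengal sodium equivalents.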

Assay [8] in a line: qHTS assay to test for compound auto fluorescence at 535 nm (green) in HepG2 cell free culture (AID 720686). Also: potency is read from the fitted curve at half-maximal effect.
Assay [9] in a line: qHTS assay for small molecules that induce genotoxicity in human embryonic kidney cells expressing luciferase-tagged ATAD5 - cell viability (AID 651634; calls by dose curve; also: nearly all actives have a fitted effect of over 25% in size; also: potency is read from the fitted curve at half-maximal effect). In outline: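 HEK293T cells expressing luciferase-tagged ATAD5 were exposed to compound or DMSO for 15.5 hr at 37C, 5% CO2. Viability was then read as live-cell protease activity by CellTiter-Fluor fluorescence after 30 min at 37C.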

Assay [10] is described as follows: qHTS assay for small molecule disruptors of the mitochondrial membrane potential - cell viability (AID 720634; calls by dose curve; also: nearly all actives have a fitted effect of over 20% in size; also: potency is read from the fitted curve at half-maximal effect). In outline:
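HepG2 cells seeded overnight at 37 C, then exposed to compound or DMSO for 1 hr at 37 C, 5% CO2. m-MPI dye added, then CellTiter-Glo for 30 min at room temperature; viability read as ATP luminescence.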

Assay [11] in a line: qHTS assay to test for compound auto fluorescence at 460 nm (blue) in HEK293 cells (AID 720678). The gist of the method:
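Blue read-out at excitation 405 nm and emission 460 nm follows overnight compound exposure of HEK293 cells at 37C in 5% CO2. Activity is given as auto fluorescence equivalency to triamterene.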

Assay [12] is described as follows: qHTS assay to test for compound auto fluorescence at 535 nm (green) in HEK293 cells (AID 720680).
Assay [13] in a line: qHTS assay to test for compound auto fluorescence at 460 nm (blue) in HEK293 cell free culture (AID 720681). In outline:
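Blue fluorescence (Ex 405/Em 460 nm, triamterene-equivalent) was read immediately after pin transfer of compound or DMSO into medium (DMEM, 10% FBS) without cells.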

Assay [14] is described as follows: qHTS assay to test for compound auto fluorescence at 535 nm (green) in HEK293 cell free culture (AID 720682). The gist of the method:
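Read-out: 485/535 nm fluorescence intensity, calibrated against fluorescein. Medium only (DMEM + 10% FBS, no cells); test compound or DMSO vehicle added by pintool before plate reading.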

A short description of assay [15]: qHTS assay to test for compound auto fluorescence at 460 nm (blue) in HepG2 cells (AID 720687). The gist of the method:
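Blue-channel autofluorescence (Ex/Em 405/460 nm, triamterene-equivalent) was measured after 1 hr compound exposure at 37 C, 5% CO2. Cells were HepG2, plated overnight at 37 C in MEM plus 10% FBS.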

Assay [16] is described as follows: qHTS assay to test for compound auto fluorescence at 460 nm (blue) in HepG2 cell free culture (AID 720685). The gist of the method: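 Compound (23 nL) or DMSO pinned into cell-free MEM with 10% FBS; blue fluorescence read at 405/460 nm excitation/emission, expressed as auto-fluorescence equivalency to triamterene.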
Assay [17] concerns the target Glucocorticoid receptor (Homo sapiens) (UniProt P04150). Briefly: qHTS assay to identify small molecule agonists of the glucocorticoid receptor (GR) signaling pathway (AID 720691; active = well fitted activation curve with a large enough effect in the signal ratio in the repeat runs, not every such curve was filed as active; the % refers to the signal ratio). Conditions: GR-bla HeLa, beta-lactamase reporter ratio, 18 h; activation: at 62.4 µM (top of the series). In outline:
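GR-bla HeLa cells (beta-lactamase reporter under glucocorticoid response element) were plated 4 h at 37 C/5% CO2, given compounds in DMSO, and incubated 18 h at 37 C. LiveBLAzer B/G FRET substrate was added for 2 h at room temperature, then fluorescence intensity read.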

Assay [18] has the same target. Nature of the assay: qHTS assay to identify small molecule antagonists of the glucocorticoid receptor (GR) signaling pathway (AID 720692; active = well fitted inhibition curve with a large enough effect in the signal ratio in the repeat runs, not every such curve was filed as active; the % refers to the signal ratio). In outline: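 GR-bla HeLa cells (beta-lactamase reporter under glucocorticoid response element) were pre-plated 4 h at 37 C, treated with compounds plus 5 nM dexamethasone (final) for 18 h, then read by LiveBLAzer B/G FRET fluorescence after 2 h.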

Assay [19] in a line: qHTS assay for small molecule agonists of the p53 signaling pathway - cell viability (AID 651633; calls by dose curve; also: nearly all actives have a fitted effect of over 30% in size; also: potency is read from the fitted curve at half-maximal effect). The gist of the method:
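Viability counter-read: CellTiter-Glo luminescence (30 min, room temperature) in the same p53RE-bla plates. These plates had been exposed to compounds for 16 h at 37 C.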

SMILES strings stand for the structures. Values without a mark were called inactive. Results filed as inconclusive are left out. Calls of active or inactive are those of the source. Unless noted, calls follow the shape of the dose curve; as a rule, active = well fitted curve in the direction sought with a large enough effect in the repeat runs; inconclusive = weak or mixed curves; inactive = no such curve, though single readings can be large; an effect the other way counts as inactive or inconclusive.
Tags tell the direction and shape of the fitted curve or compound fluorescence and quenching.

Sequence of Glucocorticoid receptor (Homo sapiens) (P04150 whole entry, looked up): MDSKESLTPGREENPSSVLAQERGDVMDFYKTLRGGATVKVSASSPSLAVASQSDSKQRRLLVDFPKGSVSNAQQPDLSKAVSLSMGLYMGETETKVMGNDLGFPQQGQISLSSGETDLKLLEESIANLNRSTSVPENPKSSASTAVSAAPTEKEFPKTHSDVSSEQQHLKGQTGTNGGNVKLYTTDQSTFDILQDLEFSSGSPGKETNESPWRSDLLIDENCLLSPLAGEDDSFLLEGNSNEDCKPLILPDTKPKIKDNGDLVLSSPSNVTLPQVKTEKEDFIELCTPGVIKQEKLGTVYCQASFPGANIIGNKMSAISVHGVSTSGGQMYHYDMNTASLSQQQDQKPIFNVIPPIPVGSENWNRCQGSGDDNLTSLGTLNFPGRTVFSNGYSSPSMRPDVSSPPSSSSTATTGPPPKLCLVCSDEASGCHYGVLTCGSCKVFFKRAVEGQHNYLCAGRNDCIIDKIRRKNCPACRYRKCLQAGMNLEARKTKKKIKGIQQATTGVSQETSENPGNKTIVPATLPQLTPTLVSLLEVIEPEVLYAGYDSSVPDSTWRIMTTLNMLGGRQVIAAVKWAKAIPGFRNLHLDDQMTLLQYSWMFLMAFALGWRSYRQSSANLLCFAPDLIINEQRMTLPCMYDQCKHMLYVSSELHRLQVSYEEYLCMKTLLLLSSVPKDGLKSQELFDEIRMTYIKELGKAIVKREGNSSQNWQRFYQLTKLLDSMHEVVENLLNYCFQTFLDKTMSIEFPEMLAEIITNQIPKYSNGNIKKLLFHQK

`Nc1ccc2c3c(cccc13)-c1ccccc1-2`: the Potency entry in assay [1], in assay [3], in assay [5], in [6] and in [7] was “inactive” throughout. The Potency was 4.91 µM (active) in [2], 39.8 µM (active) in [4] and 39.8 µM [fluorescent] (active) in assay [8].

Take `CC/C(=C(\c1ccc(O)cc1)c1ccc(OCCN(C)C)cc1)c1ccccc1`: the Potency entry in assay [1], in [3], in [4], in assay [11], in assay [5] and in assay [13] was “inactive” in each case. Further, the Potency result in assay [6], in assay [8] and in assay [15] was “inactive” each time. In addition, the Potency is 61.3 µM (active) in assay [9], 68.7 µM (active) in [10] and 24.4 µM (active) in [2]. The compound was classed as inactive in [12] and in assay [14].

Take `CCCCCCCCCCCCCCCC(=O)OC[C@H](O)[C@H]1OC(=O)C(O)=C1O`: the Potency result in [1], in assay [9], in assay [10], in assay [2], in [3] and in [4] was “inactive” throughout. For the same compound, the Potency entry in assay [11], in assay [5], in [13], in [6], in assay [7] and in assay [16] was “inactive” in each case. The Potency result in assay [15] was “inactive”. Moreover, the compound was called inactive in [12].

Turning to `O=c1[nH]sc2ccccc12`, the Potency result in [1], in assay [9], in [10], in assay [3], in assay [11] and in assay [5] was “inactive” throughout. Moreover, the Potency entry in [13], in [6], in [7], in [16], in [8] and in [15] was “inactive” each time. Also, in assay [2], the Potency is 27.3 µM (active). In addition, the compound was called inactive in [12] and in assay [14].

Turning to `CCN(CCC#N)c1ccc(N=Nc2c(Cl)cc([N+](=O)[O-])cc2Cl)cc1`, the Potency result in [1], in [3], in assay [4], in assay [11], in [5] and in [13] was “inactive” each time. The Potency result in [6], in assay [7], in assay [15], in [17] and in assay [18] was “inactive” in each case. The figures for the Potency in assay [9] and in [10] were 54.5 µM (active) and 19.3 µM (active), respectively. Further, the compound was called inactive in assay [12] and in assay [14].

Consider `CC1(C)CCC(C)(C)c2cc(C(=O)Nc3ccc(C(=O)O)cc3)ccc21`, for which the Potency entry in assay [1], in assay [10], in [3], in assay [4], in assay [11] and in [13] was “inactive” in each case. The Potency result in assay [6], in assay [7], in assay [16], in [8] and in [15] was “inactive” throughout. The Potency is 61.1 µM (active) in [19] and 54.5 µM (active) in [2]. In addition, the compound was called inactive in assay [12] and in assay [14].

As for `Cc1c(C)c2c(c(C)c1OC(=O)CCC(=O)O)CC[C@@](C)(CCC[C@H](C)CCC[C@H](C)CCCC(C)C)O2`, the Potency result in assay [1], in [19], in assay [10], in [3], in assay [4] and in [11] was “inactive” in each case. Further, the Potency entry in [5], in assay [13], in assay [6], in [7], in assay [8] and in assay [15] was “inactive” throughout. The call in assay [12] was inactive.

For the compound `CC(C)(C)NC(=O)[C@@H]1C[C@@H]2CCCC[C@@H]2CN1C[C@@H](O)[C@H](Cc1ccccc1)NC(=O)[C@H](CC(N)=O)NC(=O)c1ccc2ccccc2n1`, the Potency entry in [1], in assay [10], in assay [3], in assay [4], in assay [11] and in assay [5] was “inactive” each time. Further, the Potency result in assay [13], in [6], in assay [7], in [16], in assay [8] and in assay [15] was “inactive” in each case. Moreover, the Potency in [2] was 43.8 µM (active). Also, the call in assay [12] and in [14] was inactive.
